“And” between values parts separate entries of the source, which are not always exact repeats. Equal entries are not always repeated. This is part of a sample that, as a whole, favours compounds with a hit. Of some 83,000 tested, about 20% had one in any assay.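 Step 1: grow cells in 96-well plates. Step 2: add test compound at a single concentration. Step 3: incubate 48 h. Step 4: record percent growth.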 Unmarked numbers belong to inactive results. The source made the active and inactive calls. The calls were made as follows: active = growth percent below 10; inactive = the rest.
These compounds were tested on MDA-MB-468 breast (assay: NCI-60 one-dose screen, 48 h (100 = growth as untreated, 0 = no growth, -100 = all killed)). Conditions: 10 µM unless noted.
`COc1cc2ncnc(Nc3ccc(Oc4ccnc(C)c4)c(C)c3)c2cc1NC(=O)CC1CCSS1` (stereo not given) was tested, and the growth was -67% (active).
`CC1(C)C=Cc2cc(/C(N)=N/C(N)=N/c3nc4ccccc4s3)ccc2O1` was tested, and the growth was 74.1%.
`COc1cc(NCCCCCN)c2ncccc2c1` showed a growth of 114%.
For `OC(c1cc(-c2ccc(C(F)(F)F)cc2)nc(C(F)(F)F)c1)C1CCCCN1` (stereo not given), the growth was -88.4% (active) and -89.6% (active) and -76.3% (active).
For `Cn1ccnc1C(=O)/C=C/c1ccc(C(=O)Nc2ccccc2O)cc1`, the growth was -3.85% (active).
`COC(=O)CSc1ccc(Cl)cc1` gave a growth of 126%.
In the case of `COC(=O)CC(=O)C(=O)OC`, the growth is reported as 95.3%.
`CCOC(=O)C(O)C(O)(c1ccccc1)c1ccccc1` (stereo not given) gave a growth of 115%.
`N#Cc1c(-c2cccs2)cc(-c2cnccn2)nc1SCC(=O)N/N=C/c1ccccc1` was tested, and the growth was 9.18% (active).
Compound `Cc1[nH]c(C(=O)Nc2nc3ccc(NC(=O)CCN)cc3s2)c(Cl)c1Cl` has a growth of 69.4%.
